Measurements taken from PubChem BioAssay (Tox21).
Values joined by “and” are separate entries in the source; they are usually repeats but may differ in a detail not shown here. Equal values may be shown once. Values without a mark were called inactive. Results filed as inconclusive are left out. Entries that show only a call come without a potency. Active and inactive are the calls of the source. Calls come from the whole dose curve; as a rule, active = well fitted curve in the direction sought with a large enough effect in the repeat runs; inconclusive = weak or mixed curves; inactive = no such curve, though single readings can be large; an effect the other way counts as inactive or inconclusive.

Tests used:
[1] = qHTS RealTime-Glo MT Cell Viability Assay in HEK293 cells - 16 hour (AID 1224872); note: top concentration of the series differs between compounds; nearly all actives have a fitted effect of over 50% in size
Procedure, shortened: (§1)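 HEK293 cells seeded with NanoLuc/prosubstrate reagent, rested 5 h at 37 C, then dosed and kept at 37 C up to 40 h. Nonlytic real-time luminescence from viable cells read at 0, 8, 16, 24, 32 and 40 h.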

[2] = qHTS RealTime-Glo MT Cell Viability Assay in HepG2 cells - 8 hour (AID 1224873); note: nearly all actives have a fitted effect of over 55% in size
Procedure, shortened: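 Real-time viability: cells seeded at 600 per well together with NanoLuc and cell-permeant prosubstrate, compounds added after 5 h incubation. Luminescence tracked at 0, 8, 16, 24, 32 and 40 h of exposure.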

[3] = qHTS RealTime-Glo MT Cell Viability Assay in HEK293 cells - 40 hour (AID 1224874); conditions: RealTime-Glo luminescence; max response: hits give low values; note: nearly all actives have a fitted effect of over 50% in size
Procedure, shortened: (§2)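 Real-time viability in HEK293: signal arises when living cells convert a prosubstrate for NanoLuc in the medium, so luminescence tracks viable cell number. Compound (23 nL, DMSO) added 5 h post-seeding; kinetic reads at 0–40 h, 37 C.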

[4] = A CellTox Green Cytotoxicity Assay to monitor cytotoxicity in HEK293 cells - 24 hour (AID 1224875); note: nearly all actives have a fitted effect of over 45% in size; note: potency is the fitted concentration of half-maximal effect
Procedure, shortened: (§3)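 Cells (HEK293, 600/well) and dye reagent are dispensed together. After 5 h at 37 C, 23 nL compound is pinned in. Plates stay at 37 C for 40 h with fluorescence read at 0h, 8h, 16h, 24h, 32h and 40h.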

[5] = qHTS RealTime-Glo MT Cell Viability Assay in HEK293 cells - 0 hour (AID 1224880); note: top concentration of the series differs between compounds; nearly all actives have a fitted effect of over 45% in size
Procedure, shortened: as §2

[6] = A CellTox Green Cytotoxicity Assay to monitor cytotoxicity in HEK293 cells - 32 hour (AID 1224881); note: nearly all actives have a fitted effect of over 40% in size; note: potency is the fitted concentration of half-maximal effect
Procedure, shortened: as §3

[7] = A CellTox Green Cytotoxicity Assay to monitor cytotoxicity in HEK293 cells - 8 hour (AID 1224884); note: nearly all actives have a fitted effect of over 35% in size; note: potency is the fitted concentration of half-maximal effect
Procedure, shortened: as §3

[8] = qHTS RealTime-Glo MT Cell Viability Assay in HepG2 cells - 16 hour (AID 1224885); note: nearly all actives have a fitted effect of over 50% in size
Procedure, shortened: (§4)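 HepG2 cells (600/well) were dispensed with RealTime-Glo reagents, incubated 5 h at 37 °C, then treated with compounds in DMSO for up to 40 h. Nonlytic NanoLuc luminescence reflecting viable cells was read at each stated time point.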

[9] = qHTS RealTime-Glo MT Cell Viability Assay in HEK293 cells - 24 hour (AID 1224886); note: top concentration of the series differs between compounds; nearly all actives have a fitted effect of over 50% in size
Procedure, shortened: as §1

[10] = qHTS RealTime-Glo MT Cell Viability Assay in HEK293 cells - 8 hour (AID 1224887); note: nearly all actives have a fitted effect of over 50% in size; note: potency is the fitted concentration of half-maximal effect
Procedure, shortened: as §2

[11] = A CellTox Green Cytotoxicity Assay to monitor cytotoxicity in HEK293 cells - 16 hour (AID 1224888); note: nearly all actives have a fitted effect of over 35% in size; note: potency is the fitted concentration of half-maximal effect
Procedure, shortened: as §3

[12] = qHTS assay to identify small molecule antagonists of the estrogen receptor alpha (ER-alpha) signaling pathway using the BG1 cell line in the presence of 0.1 nM 17-beta-estradiol - cell viability counter screen (AID 1259241); note: nearly all actives have a fitted effect of over 40% in size
Procedure, shortened: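 VM7Luc4E2 cells (endogenous ER-alpha, 4×ERE-luciferase), hormone-starved 5 days in charcoal-stripped FBS, were treated with compounds plus 0.1 nM 17beta-estradiol for 22 hr at 37C; viability read in same wells as CellTiter-Fluor live-cell protease fluorescence.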

[13] = A CellTox Green Cytotoxicity Assay to monitor cytotoxicity in HepG2 cells - 16 hour (AID 1224876); note: nearly all actives have a fitted effect of over 45% in size; note: potency is the fitted concentration of half-maximal effect
Procedure, shortened: (§5)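 Cells and non-lytic dye reagent are dispensed together (600 HepG2 cells/well) and incubated 5 h before DMSO compound transfer. Kinetic fluorescence is then recorded in the same wells during 40 h at 37 C.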

[14] = qHTS RealTime-Glo MT Cell Viability Assay in HepG2 cells - 32 hour (AID 1224877); note: nearly all actives have a fitted effect of over 55% in size
Procedure, shortened: as §4

[15] = A CellTox Green Cytotoxicity Assay to monitor cytotoxicity in HepG2 cells - 24 hour (AID 1224878); note: nearly all actives have a fitted effect of over 45% in size; note: potency is the fitted concentration of half-maximal effect
Procedure, shortened: as §5

[16] = A CellTox Green Cytotoxicity Assay to monitor cytotoxicity in HepG2 cells - 40 hour (AID 1224879); note: nearly all actives have a fitted effect of over 40% in size; note: potency is the fitted concentration of half-maximal effect
Procedure, shortened: as §5

[17] = A CellTox Green Cytotoxicity Assay to monitor cytotoxicity in HepG2 cells - 0 hour (AID 1224882); note: nearly all actives have a fitted effect of over 35% in size; note: potency is the fitted concentration of half-maximal effect
Procedure, shortened: as §5

[18] = A CellTox Green Cytotoxicity Assay to monitor cytotoxicity in HepG2 cells - 32 hour (AID 1224883); note: nearly all actives have a fitted effect of over 50% in size; note: potency is the fitted concentration of half-maximal effect
Procedure, shortened: as §5

[19] = A CellTox Green Cytotoxicity Assay to monitor cytotoxicity in HepG2 cells - 8 hour (AID 1224890); note: nearly all actives have a fitted effect of over 45% in size; note: potency is the fitted concentration of half-maximal effect
Procedure, shortened: as §5

[20] = qHTS RealTime-Glo MT Cell Viability Assay in HepG2 cells - 0 hour (AID 1224889); note: nearly all actives have a fitted effect of over 50% in size
Procedure, shortened: as §4

Row | SMILES | Potency [1] | Potency [2] | max response [3] [%] | Potency [4] | Potency [5] | Potency [6] | Potency [7] | Potency [8] | Potency [9] | Potency [10] | Potency [11] | Potency [12] | Potency [13] | Potency [14] | Potency [15] | Potency [16] | Potency [17] | Potency [18] | Potency [19] | Potency [20]
1 | Cc1cccc(Cc2cnc[nH]2)c1C | inactive | inactive | -0.68 | inactive | inactive | inactive | inactive | inactive | inactive | inactive | inactive | inactive | – | – | – | – | – | – | – | –
2 | CN | inactive | inactive | – | inactive | inactive | inactive | inactive | inactive | inactive | inactive | inactive | inactive | inactive | inactive | inactive | inactive | inactive | inactive | inactive | –
3 | O=C(N[C@@H]1N=C(c2ccccc2F)c2cccc3c2N(CC3)C1=O)c1cc2ccccc2[nH]1 | inactive | – | -2.71 | 5.35 µM (active) | inactive | 6.01 µM (active) | – | – | inactive | inactive | 5.35 µM (active) | – | 21.3 µM (active) | – | 21.3 µM (active) | 9.52 µM (active) | 26.8 µM (active) | 19 µM (active) | 21.3 µM (active) | inactive
4 | c1ccc(N=NNc2ccccc2)cc1 | inactive | – | -3.75 | 50.7 µM (active) | inactive | 50.7 µM (active) and 43.6 µM (active) | inactive | – | inactive | 50.7 µM (active) | – | inactive | – | inactive | – | 49 µM (active) | inactive | – | inactive | inactive
5 | N#CCCl | inactive | inactive | – | inactive | inactive | inactive | inactive | inactive | – | inactive | inactive | inactive | inactive | – | inactive | inactive | – | inactive | inactive | inactive
6 | NC1CCC(CC2CCC(N)CC2)CC1 (configuration not stated) | inactive | inactive | – | inactive | inactive | inactive | inactive | inactive | – | inactive | – | – | inactive | inactive | – | inactive | inactive | inactive | inactive | –
7 | C=CCOC(=O)c1ccccc1N | inactive | inactive | -17.8 | – | inactive | – | inactive | inactive | inactive | – | inactive | inactive | inactive | inactive | inactive | inactive | inactive | inactive | inactive | inactive
8 | Nc1ccccc1-c1ccccc1 | inactive | inactive | -12.7 | – | inactive | – | inactive | inactive | inactive | inactive | inactive | inactive | – | inactive | – | inactive | inactive | inactive | inactive | inactive
9 | CCc1cccc(C)c1N(C(=O)CCl)[C@@H](C)COC | inactive | – | -25.5 | – | inactive | – | – | – | inactive | inactive | – | – | 49 µM (active) | – | – | 49 µM (active) | – | – | – | inactive
10 | CC(Cc1ccccc1)N(C)Cc1ccco1 (configuration not stated) | – | inactive | 0.354 | inactive | inactive | inactive | inactive | inactive | inactive | inactive | inactive | – | inactive | inactive | inactive | inactive | inactive | inactive | inactive | inactive
11 | CCN(CC)Cc1nccn1-c1ccc([N+](=O)[O-])cc1C(=O)c1ccccc1Cl | – | inactive | -11.1 | inactive | inactive | inactive | – | inactive | inactive | inactive | inactive | inactive | inactive | inactive | inactive | inactive | inactive | inactive | inactive | inactive
12 | Nc1nc(N)c(N)c(N)n1 | – | inactive | 10.2 | 49.2 µM (active) | inactive | 49.2 µM (active) | 49.2 µM (active) | inactive | inactive | inactive | 55.2 µM (active) | inactive | 55.2 µM (active) | inactive | – | 55.2 µM (active) | 49.2 µM (active) | 55.2 µM (active) | 49.2 µM (active) | inactive
13 | CCOC(=O)Cc1ccccc1 | – | inactive | 17.4 | inactive | inactive | inactive | – | inactive | inactive | inactive | inactive | inactive | inactive | inactive | inactive | inactive | – | inactive | inactive | inactive
14 | COc1ccc2c(c1OC)C(=O)O[C@@H]2[C@H]1c2cc3c(cc2CCN1C)OCO3 | – | inactive | 1.56 | inactive | inactive | inactive | – | inactive | inactive | inactive | inactive | – | inactive | inactive | inactive | inactive | inactive | – | inactive | inactive
